A selection: hits, their analogues and other compounds. The true share with any hit is near 3.6%.
HEK293 cAMP cs: parental HEK293 cAMP activation (counter-screen); Potency, µM (top dose mostly 57.1 µM), usual class: activators; actives 2.5% (n = 73,000); parental HEK293 CNG cAMP sensor, membrane potential fluorescence; note: nearly all actives have a fitted effect of over 55% in size
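Parental HEK 293 cells stably expressing a modified CNG channel (no TSHR) report cAMP rise as membrane depolarization. Membrane potential dye with 100 uM RO 20-1724 was loaded for 60 min at room temperature, then compound added for 30 min; fluorescence read at 590 nm.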
ERK AVP inh: inhibitors of vasopressin-stimulated ERK signaling pathway | HEK293-V1b, vasopressin-stimulated pERK AlphaScreen | Potency, µM (highest dose often 57.5 µM), actives largely listed as inhibitors | actives 0.99% (n = 72,000) | AID 995; note: nearly all actives have a fitted effect of over 55% in size
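HEK293 cells stably expressing V1b receptor, preincubated 30 min at 37 °C with compound, then stimulated 5 min with 25 nM vasopressin. Phospho-ERK by AlphaScreen SureFire after 5 h RT; normalized to DMSO and vasopressin; AC50 by Hill fit.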
TSHR agonist: activates the human thyroid stimulating hormone receptor; P16473; HEK293-CNG-TSHR cells (CNG channel as cAMP sensor), membrane potential dye, cAMP; Potency, µM (highest dose often 57.1 µM), most hits filed as activators; actives 0.48% (n = 73,000); AID 926; active = well fitted activation curve with a large enough effect in the main read-out, with a control signal flat, not every such curve was filed as active; inconclusive = small, poorly fitted or top-dose-only effect, or a change in a side signal; inactive = no such curve, though single readings can be large or run the other way; reference of the percent scale not stated here;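 note: the control signal comes from parental cells without the receptor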
Target sequence (P16473 whole entry, looked up): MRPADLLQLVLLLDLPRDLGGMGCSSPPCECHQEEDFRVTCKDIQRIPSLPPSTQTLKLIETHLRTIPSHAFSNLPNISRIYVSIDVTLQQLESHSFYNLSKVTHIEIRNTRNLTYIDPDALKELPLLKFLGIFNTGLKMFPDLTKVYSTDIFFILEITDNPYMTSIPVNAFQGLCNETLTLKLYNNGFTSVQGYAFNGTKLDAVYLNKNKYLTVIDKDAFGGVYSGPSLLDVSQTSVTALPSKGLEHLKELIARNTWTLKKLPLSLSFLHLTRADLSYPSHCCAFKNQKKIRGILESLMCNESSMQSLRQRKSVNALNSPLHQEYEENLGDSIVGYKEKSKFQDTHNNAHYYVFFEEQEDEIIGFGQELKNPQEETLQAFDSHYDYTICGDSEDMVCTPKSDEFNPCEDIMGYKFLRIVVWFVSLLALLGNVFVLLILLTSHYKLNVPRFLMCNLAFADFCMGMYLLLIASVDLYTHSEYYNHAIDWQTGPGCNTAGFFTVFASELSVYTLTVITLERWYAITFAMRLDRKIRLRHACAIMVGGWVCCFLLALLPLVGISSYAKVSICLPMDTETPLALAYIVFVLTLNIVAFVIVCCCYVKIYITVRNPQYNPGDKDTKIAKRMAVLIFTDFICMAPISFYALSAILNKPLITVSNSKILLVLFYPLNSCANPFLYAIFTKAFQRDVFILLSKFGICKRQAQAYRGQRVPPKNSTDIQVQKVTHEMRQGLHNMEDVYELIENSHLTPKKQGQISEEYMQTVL
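HEK 293 cells stably expressing TSHR and a cAMP-gated CNG channel; parental CNG-only cells as counterscreen. Cells preloaded 60 min with membrane potential dye plus 100 uM RO 20-1724, then compound 30 min; fluorescence read at 590 nm.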
IkB sig inh: inhibitors of IkB signaling in ABC-DLBCL cells; ABC-DLBCL IkBa-CBG/CBR dual luciferase ratio, 4 h; response scale: scaled: untreated 0%, proteasome inhibitor 100%; Potency, µM (top dose mostly 57.1 µM); actives 0.04% (n = 110,000); AID 445; active = well fitted curve in the direction sought with a large enough effect in the signal ratio, not every such curve was filed as active; inconclusive = small, poorly fitted or top-dose-only effect, or a change in a side signal; the % refers to the signal ratio;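 note: the direction sought is a rising ratio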
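Luminescence ratio of IκBα-fused green versus native red beetle luciferase in OCI-Ly3 cells, 4 h post-doxycycline with compound; red signal alone, scaled from basal (0%) to zero light (-100%), flagged nonspecific or cytotoxic effects.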
CRE-bla Fsk: alters forskolin-stimulated CRE reporter signaling in CHO cells; CHO CRE-bla reporter (cAMP response element driving beta-lactamase), forskolin EC10, beta-lactamase ratio; Potency, µM (series often up to 38.2 µM), usual class: activators; actives 2.5% (n = 71,000); active = well fitted activation curve with a large enough effect in the signal ratio, with a control signal flat, not every such curve was filed as active; inconclusive = small, poorly fitted or top-dose-only effect, or effect the other way, or a change in a side signal; the % refers to the signal ratio
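Cells were plated overnight at 37 °C, exposed to compound titrations plus EC10 NKH 477 for 3 h, then given CCF4 dye for 2 h at room temperature. Blue/green (460/530 nm) ratio was converted to %Activity and AC50 values calculated.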
A number is an active result; [ ] = another dose, or the depositor's remark. Unless noted, calls come from the whole dose curve; as a rule, active = well fitted curve in the direction sought with a large enough effect; inconclusive = small, poorly fitted or top-dose-only effect, or another doubt; inactive = no such curve, though single readings can be large; an effect the other way counts as inactive or inconclusive.

How did COc1cccc(-c2nc(=S)c3c(n2Cc2ccco2)CCCC3)c1 do in these assays?
HEK293 cAMP cs: inconclusive; ERK AVP inh: inactive; TSHR agonist: inconclusive; IkB sig inh: inactive; CRE-bla Fsk: inactive

How did Cc1nc2sc3c(c2c(=O)n1/N=C/c1ccco1)CCCC3 do in these assays?
HEK293 cAMP cs: 25µM; ERK AVP inh: inactive; TSHR agonist: inconclusive; IkB sig inh: inactive; CRE-bla Fsk: inactive

Results for O=c1[nH]c2ccccc2c2ccccc12 ?
HEK293 cAMP cs: inactive; ERK AVP inh: inactive; TSHR agonist: inactive; IkB sig inh: inactive; CRE-bla Fsk: inconclusive

What do the screens show for `COc1ccccc1NC(=O)N1CCc2[nH]c3ccc(Cl)cc3c2C1`?
HEK293 cAMP cs: inactive; ERK AVP inh: 25.1µM; TSHR agonist: inactive; IkB sig inh: inconclusive; CRE-bla Fsk: inactive

What do the screens show for `COc1ccccc1N(CC(=O)NC(C)(C)C)C(=O)Cn1nnc(-c2ccc(C)o2)n1`?
HEK293 cAMP cs: inactive; ERK AVP inh: inactive; TSHR agonist: inactive; IkB sig inh: inactive; CRE-bla Fsk: inactive

How did COc1cc(C(=O)Nc2nnc(C)s2)cc(OC)c1OC do in these assays?
HEK293 cAMP cs: inactive; TSHR agonist: inactive; IkB sig inh: inactive; CRE-bla Fsk: inconclusive

How did CCN(C(=O)c1ccc(C(C)(C)C)cc1)c1nnc(Cn2nnc3ccccc32)s1 do in these assays?
HEK293 cAMP cs: 25µM; ERK AVP inh: inconclusive; TSHR agonist: inconclusive; IkB sig inh: inconclusive; CRE-bla Fsk: inactive

What do the screens show for `Fc1cccc(-c2cc3nc4c(c(N5CCC6(CC5)OCCO6)n3n2)CCCC4)c1`?
HEK293 cAMP cs: inconclusive; ERK AVP inh: inactive; TSHR agonist: inconclusive; IkB sig inh: inactive; CRE-bla Fsk: inactive

Results for COc1cccc(-c2nc(CS(=O)(=O)CC(=O)Nc3cccc(C)c3C)c(C)o2)c1 ?
HEK293 cAMP cs: 25µM; ERK AVP inh: inactive; TSHR agonist: inconclusive; IkB sig inh: inconclusive; CRE-bla Fsk: inconclusive

What do the screens show for `Cc1nc2c(C(=O)NCCC3=CCCCC3)c[nH]n2c(=O)c1Cl`?
HEK293 cAMP cs: inactive; ERK AVP inh: inactive; IkB sig inh: inactive; CRE-bla Fsk: inconclusive

Results for COc1ccc(-c2nc(C#N)c(NCC3CCCO3)o2)cc1OC (stereo unspecified) ?
HEK293 cAMP cs: inactive; ERK AVP inh: inconclusive; TSHR agonist: inactive; IkB sig inh: inactive; CRE-bla Fsk: 13µM

How did CC1(C)Cc2c(sc3nc(NCCN4CCOCC4)n4ncnc4c23)CO1 do in these assays?
HEK293 cAMP cs: inactive; ERK AVP inh: inactive; TSHR agonist: inactive; IkB sig inh: inactive; CRE-bla Fsk: 4µM

Results for CCOC(=O)CCC(NC(=O)c1ccc(NCN2C(=O)CCC2=O)cc1)C(=O)OCC (stereo unspecified) ?
HEK293 cAMP cs: inactive; ERK AVP inh: inactive; TSHR agonist: inactive; IkB sig inh: inactive; CRE-bla Fsk: inactive

Results for CC1(C)Cc2cccc(OCC(=O)O)c2O1 ?
HEK293 cAMP cs: inactive; ERK AVP inh: inactive; TSHR agonist: inactive; IkB sig inh: inactive; CRE-bla Fsk: inactive

What do the screens show for `COc1ccc2[nH]c3c(=O)n(CCCCC(=O)N4CCCC4)c(=S)[nH]c3c2c1`?
HEK293 cAMP cs: inactive; ERK AVP inh: inactive; TSHR agonist: inactive; IkB sig inh: inconclusive; CRE-bla Fsk: inactive

What do the screens show for `COc1ccc(-c2cc(C(F)F)n3ncc(C(=O)N4CCN(C(=O)c5ccco5)CC4)c3n2)cc1`?
HEK293 cAMP cs: inactive; ERK AVP inh: inactive; IkB sig inh: inactive; CRE-bla Fsk: 16µM

Results for CCCCCn1c(N)c(C#N)c2nc3ccccc3nc21 ?
HEK293 cAMP cs: inactive; ERK AVP inh: inactive; TSHR agonist: inactive; IkB sig inh: inactive; CRE-bla Fsk: 10µM

How did C=CCc1c(C)nc(SC)nc1Nc1ccc(C(C)=O)cc1 do in these assays?
HEK293 cAMP cs: inactive; ERK AVP inh: inconclusive; TSHR agonist: inactive; IkB sig inh: inconclusive; CRE-bla Fsk: 10µM

Results for COc1cccc(C2C(C(N)=O)=C(C)Nc3nc(CCCO)nn32)c1 (stereo unspecified) ?
IkB sig inh: inactive

Results for COC(=O)c1ccc(NS(=O)(=O)c2ccc3c(c2)oc(=O)n3C)cc1 ?
HEK293 cAMP cs: 1.3µM; TSHR agonist: inconclusive; IkB sig inh: inactive; CRE-bla Fsk: inactive

How did COc1ccc(CNCCCSc2nnnn2C)c(OC)c1 do in these assays?
IkB sig inh: inactive

How did Cc1ccc(S(=O)(=O)NC(CN2CCOCC2)=NCCNS(=O)(=O)c2ccccc2)cc1 do in these assays?
HEK293 cAMP cs: inactive; ERK AVP inh: inactive; TSHR agonist: inactive; IkB sig inh: inactive; CRE-bla Fsk: inconclusive

Results for COc1ccccc1N1CCN(C(=O)c2cc3c(=O)n(C)c4ccccc4c3n2C)CC1 ?
HEK293 cAMP cs: inactive; ERK AVP inh: inactive; TSHR agonist: inactive; IkB sig inh: inactive; CRE-bla Fsk: 2µM

Results for CC1=C(C(=O)OCc2ccccc2)C(c2ccc(C3CCCCC3)cc2)NC(=O)N1CCCCCC(=O)O (stereo unspecified) ?
HEK293 cAMP cs: 31.6µM; ERK AVP inh: inactive; TSHR agonist: inconclusive; CRE-bla Fsk: inconclusive

How did COCCn1c(=S)[nH]c2cc(C(=O)N3CCc4ccccc43)ccc2c1=O do in these assays?
HEK293 cAMP cs: 16µM; ERK AVP inh: inconclusive; TSHR agonist: inconclusive; IkB sig inh: inconclusive; CRE-bla Fsk: inconclusive

How did CCCCN(C)C(=O)CCC(=O)NNc1nc2ccccc2c2nc(C)nn12 do in these assays?
IkB sig inh: inactive

What do the screens show for `O=C(CN(CCc1ccccc1)C(=O)Cn1nnc(-c2cccs2)n1)NCc1ccco1`?
HEK293 cAMP cs: 25µM; ERK AVP inh: inactive; TSHR agonist: inconclusive; IkB sig inh: inactive; CRE-bla Fsk: inactive

What do the screens show for `COc1cccc(-c2nc(CS(=O)(=O)CC(=O)Nc3cc(F)ccc3F)c(C)o2)c1`?
IkB sig inh: inactive

Results for CCOc1cc(C2C(C(=O)OCC(C)C)=C(C)N=C3SCCC(=O)N32)ccc1OC(C)=O (stereo unspecified) ?
HEK293 cAMP cs: inactive; ERK AVP inh: inactive; TSHR agonist: inactive; IkB sig inh: inactive; CRE-bla Fsk: inactive

Results for Cc1ccc(C(C)C)c(OCC(=O)Nc2ccc(C(=O)OC3CCCCC3)cc2)c1 ?
IkB sig inh: inactive

Results for CC(C)C(c1nnnn1C1CCCC1)N1c2ccccc2CC1C (stereo unspecified) ?
HEK293 cAMP cs: inactive; ERK AVP inh: inactive; TSHR agonist: inactive; IkB sig inh: inconclusive; CRE-bla Fsk: inactive

How did COc1cccc(-c2nc(NCc3cnc(C)cn3)c3ccccc3n2)c1 do in these assays?
HEK293 cAMP cs: inactive; ERK AVP inh: inactive; TSHR agonist: inactive; IkB sig inh: inactive[11.4 µM]; CRE-bla Fsk: 13µM

How did C=CCn1c(=O)c2ccccc2n2c(SCC(=O)c3ccccc3)nnc12 do in these assays?
HEK293 cAMP cs: inconclusive; ERK AVP inh: inactive; TSHR agonist: inconclusive; IkB sig inh: inactive; CRE-bla Fsk: inactive

What do the screens show for `O=C(Nc1ccc(N2CCOCC2)cc1)c1cc2ccccc2o1`?
HEK293 cAMP cs: inactive; TSHR agonist: inactive

What do the screens show for `COc1ccc(-c2cn3cccnc3n2)cc1NC(=O)c1ccc(Br)o1`?
HEK293 cAMP cs: inactive; ERK AVP inh: inactive; TSHR agonist: inactive; IkB sig inh: inactive; CRE-bla Fsk: 2.5µM

Screening data (PubChem)
